{"source": "the OligoGym collection", "data": [{"target": "JOSD1", "assay": "pooled miR-30 sensor sort-seq; sequence = guide strand", "conditions": "shRNA", "values": [{"sequence": "TTGTGAGGTGTCACCATGGTGT", "sensor-assay potency score (higher = more potent)": -0.922}, {"sequence": "TTTCCCAGCATGCTCTTCTTGT", "sensor-assay potency score (higher = more potent)": -0.498}, {"sequence": "TTGGAGTCGAGGTTGTAGTAGG", "sensor-assay potency score (higher = more potent)": -0.655}, {"sequence": "TTTTAGAAACTTCCTGAGCTCG", "sensor-assay potency score (higher = more potent)": -0.609}, {"sequence": "ATCTCTTGCAGCGTATCCCGGG", "sensor-assay potency score (higher = more potent)": -0.409}, {"sequence": "TTTAGAAACTTCCTGAGCTCGC", "sensor-assay potency score (higher = more potent)": 0.218}, {"sequence": "TTGAGTTTGGAGTCGAGGTTGT", "sensor-assay potency score (higher = more potent)": 0.206}]}, {"target": "KAAG1", "assay": "pooled miR-30 sensor sort-seq; sequence = guide strand", "conditions": "shRNA", "values": [{"sequence": "TGGATTCGTCAGTTTCTCGTTC", "sensor-assay potency score (higher = more potent)": -0.583}, {"sequence": "AAGAGCGTGCTTGTGTACCGCA", "sensor-assay potency score (higher = more potent)": -0.0933}, {"sequence": "TTTCAGGAGGCGATCCCGCGCC", "sensor-assay potency score (higher = more potent)": -0.845}, {"sequence": "TCAGCCCGTCGTGAAGAGCGTG", "sensor-assay potency score (higher = more potent)": -1.18}, {"sequence": "TCTCGTTCGTTTCAGGAGGCGA", "sensor-assay potency score (higher = more potent)": -0.839}, {"sequence": "TCGTTTCAGGAGGCGATCCCGC", "sensor-assay potency score (higher = more potent)": -1.24}, {"sequence": "TCAGTTTCTCGTTCGTTTCAGG", "sensor-assay potency score (higher = more potent)": -0.203}, {"sequence": "TTCGTCAGTTTCTCGTTCGTTT", "sensor-assay potency score (higher = more potent)": -0.143}, {"sequence": "ATTCGTCAGTTTCTCGTTCGTT", "sensor-assay potency score (higher = more potent)": -0.19}, {"sequence": "TGCTTGTGTACCGCAACGGGGA", "sensor-assay potency score (higher = more potent)": -1.14}, {"sequence": "TTTCTCGTTCGTTTCAGGAGGC", "sensor-assay potency score (higher = more potent)": 0.381}, {"sequence": "TTCTCGTTCGTTTCAGGAGGCG", "sensor-assay potency score (higher = more potent)": -0.584}]}, {"target": "KBTBD10", "assay": "pooled miR-30 sensor sort-seq; sequence = guide strand", "conditions": "shRNA", "values": [{"sequence": "TTTGCCTGCAACTACATAGATT", "sensor-assay potency score (higher = more potent)": -1.51}, {"sequence": "TTTTGCTGGGTAACAATGCTGG", "sensor-assay potency score (higher = more potent)": -0.684}, {"sequence": "TAGCTCCTGAAGCATAACGTAT", "sensor-assay potency score (higher = more potent)": -1.66}, {"sequence": "ATTGTCTAGCACTACCTCCTTT", "sensor-assay potency score (higher = more potent)": -0.463}, {"sequence": "TGAAGCATAACGTATTTCCTTC", "sensor-assay potency score (higher = more potent)": -0.295}, {"sequence": "TTGTACATTTTTTGTCATCTGT", "sensor-assay potency score (higher = more potent)": -0.405}, {"sequence": "TATGTCATTGACTTCAGTGGGT", "sensor-assay potency score (higher = more potent)": 0.618}, {"sequence": "TTGTCTAGCACTACCTCCTTTT", "sensor-assay potency score (higher = more potent)": -0.574}, {"sequence": "TAAGGTAGCATTCATTTTCCGT", "sensor-assay potency score (higher = more potent)": -0.0345}, {"sequence": "TTTATCATCCACCTCTCCCAGA", "sensor-assay potency score (higher = more potent)": -0.692}, {"sequence": "TTGCTAGGCAACTAGCTCCTGA", "sensor-assay potency score (higher = more potent)": -0.209}, {"sequence": "TTGCATACAGAGATCCAGCCAG", "sensor-assay potency score (higher = more potent)": -0.134}]}, {"target": "KBTBD12", "assay": "pooled miR-30 sensor sort-seq; sequence = guide strand", "conditions": "shRNA", "values": [{"sequence": "TTCATCAGGAAGATCCATCTGA", "sensor-assay potency score (higher = more potent)": 0.942}, {"sequence": "TTCTTCATCAGGAAGATCCATC", "sensor-assay potency score (higher = more potent)": -0.961}, {"sequence": "TAAATCTTCAGCTCCAATCTGC", "sensor-assay potency score (higher = more potent)": 0.302}, {"sequence": "TTATTCAGTAAATTCAAGCTAT", "sensor-assay potency score (higher = more potent)": -0.287}, {"sequence": "TATGTCTTGATCTGATTCCTGA", "sensor-assay potency score (higher = more potent)": 0.119}, {"sequence": "TTTAATAACACCGACACACTTT", "sensor-assay potency score (higher = more potent)": 0.48}, {"sequence": "TGGTCATCTAGCTACAACCTAC", "sensor-assay potency score (higher = more potent)": -1.11}, {"sequence": "TTGTCTTGACCTACACAGCCAA", "sensor-assay potency score (higher = more potent)": -0.566}, {"sequence": "TTGTAGTGTCTTATTTACCCTA", "sensor-assay potency score (higher = more potent)": -0.555}]}]}
